Assay outcomes (PubChem)
The full list was thinned out, with hits kept by preference.
IMPase Li inh = cell-permeable IMPase inhibitors with lithium potentiation | CHO-M1 cells, IP1 TR-FRET (IP-One), carbachol + lithium | Potency, µM (highest dose often 59.4 µM), actives largely listed as inhibitors | hit rate 0.35% among 210,000 | AID 1457;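 note: IP1 builds up when IMPase is blocked and the TR-FRET signal falls; nearly all actives have a fitted effect of over 50% in size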
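Lithium-sensitised IP1 accumulation assay; M1-expressing CHO cells treated 30 min at 37C with compound. Competitive antibody detection by time-resolved FRET followed a 10 min room-temperature lysis step.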
IMPase cell inh = IMPase inhibition in cells | 120,000 tested, under 10 active | CHO-M1 cells, IP1 accumulation, HTRF TR-FRET ratio | P97697 | inhibition (IP1 accumulation), % at 46.1 µM; active = well fitted curve in the direction sought with a large enough effect in the signal ratio, not every such curve was filed as active; inconclusive = small, poorly fitted or top-dose-only effect, or a change in a side signal; inactive = no such curve, though single readings can be large or run the other way; the % refers to the signal ratio;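 note: cells stimulated with carbachol in lithium chloride buffer; higher means more IMPase inhibition seen as more IP1 and lower FRET ratio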
Target sequence (P97697 whole entry, looked up): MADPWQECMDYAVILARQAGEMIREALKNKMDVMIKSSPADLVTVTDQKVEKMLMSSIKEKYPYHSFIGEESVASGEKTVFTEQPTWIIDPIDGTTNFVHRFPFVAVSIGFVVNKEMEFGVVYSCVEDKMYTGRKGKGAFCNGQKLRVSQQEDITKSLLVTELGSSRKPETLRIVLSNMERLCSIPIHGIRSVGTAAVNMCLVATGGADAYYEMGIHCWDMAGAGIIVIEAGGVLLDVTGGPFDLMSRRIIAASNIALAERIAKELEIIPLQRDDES
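CHO-M1 cells (CHO stably expressing M1 receptor), compound up to 46 uM final, stimulated with carbachol (50 uM as added) in buffer with 50mM LiCl, pH 7.4, 30 min at 37C. Cytosolic IP1 read by TR-FRET; AC50 from Hill fits.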
12-hLO inh = blocks human 12-lipoxygenase activity. purified 12-hLO, xylenol orange hydroperoxide absorbance. P18054. hit rate 0.12% among 150,000. Potency, µM (highest dose often 57.1 µM), actives largely listed as inhibitors; note: nearly all actives have a fitted effect of over 55% in size
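Xylenol orange chromogenic assay: hydroperoxide from 12hLO oxidises Fe(II), giving red-shifted Fe(III)-XO absorbance. Conditions: 150 nM enzyme, 40 uM arachidonic acid, 25 mM Hepes pH 7.0, 0.01% Triton X-100, 30 min, room temperature.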
PNC inhibitor = inhibitors of perinucleolar compartment assembly. PC3M PTB-GFP, PNC prevalence imaging, 16 h; active compounds read low. activity change (PNC), negative = inhibition, % at 10 µM. hit rate 3.1% among 140,000. AID 2417;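 active = readout at or below -70, meaning at least 70% loss of cells showing the perinucleolar compartment, a nuclear body marking cancer cells; inconclusive = readout between -30 and a set limit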
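PC3M cells stably expressing PTB-GFP, 750–1000 cells/well, treated 16 h at 37 °C with compound (23 nl of library stock), in duplicate. After paraformaldehyde fixation and Hoechst stain, imaged at 20x; PNC prevalence scored by image analysis.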
Large screens that a line does not name were inactive. Unless noted, calls come from the whole dose curve; as a rule, active = well fitted curve in the direction sought with a large enough effect; inconclusive = small, poorly fitted or top-dose-only effect, or another doubt; inactive = no such curve, though single readings can be large; an effect the other way counts as inactive or inconclusive.

COc1ccccc1NC1=CC(=O)CC(c2ccccc2)C1 (stereo unspecified)	PNC inhibitor -96 (no result: IMPase cell inh)
CCOc1ccc(N(C(=O)C2CCCO2)C2C=CS(=O)(=O)C2)cc1 (stereo unspecified)	none (no result: IMPase cell inh, 12-hLO inh, PNC inhibitor)
O=C(CON1C(=O)c2ccccc2C1=O)c1ccccc1	none (no result: IMPase cell inh, PNC inhibitor)
Cc1ccc(NC(=O)CNC(=O)OCc2ccccc2)cc1C	none (no result: IMPase cell inh, 12-hLO inh, PNC inhibitor)
COC(=O)Cc1c[nH]c2cccc(OCC(O)CN(Cc3ccc([N+](=O)[O-])cc3)C(C)(C)C)c12 (stereo unspecified)	PNC inhibitor inconclusive
CC(c1ccccc1)n1cc(C(=O)NCC2CCCO2)nn1 (stereo unspecified)	PNC inhibitor -100
O=C(NCc1nc2ccccc2[nH]1)c1ccco1	PNC inhibitor -98
Cc1nc(NC(=O)c2ccc(F)cc2)sc1C(=O)Nc1ccc2c(c1)CCC2	IMPase Li inh 22µM, PNC inhibitor inconclusive
Cc1cc(C)cc(NCC(=O)Nc2c(C)cccc2C)c1	PNC inhibitor -90.1
Cc1c(NC(=O)Nc2ccccc2Cl)c(=O)n(-c2ccccc2)n1C	none (no result: IMPase cell inh, 12-hLO inh, PNC inhibitor)
O=C(NCc1nnc2c3ccccc3c(-c3ccccc3)nn12)c1ccc(Cl)cc1	PNC inhibitor -110.8 (no result: IMPase cell inh)
O=C(OCCN1C(=O)c2cccc3c(N4CCOCC4)ccc(c23)C1=O)c1ccccc1Cl	PNC inhibitor inconclusive (no result: IMPase cell inh)
N=S(=O)(O)Cc1noc2ccccc12	none (no result: IMPase cell inh, 12-hLO inh, PNC inhibitor)
CCN(CC)CC[n+]1ccc2c(C)c3[nH]c4ccccc4c3c(C)c2c1	none (no result: IMPase cell inh, PNC inhibitor)
CSCCC(NC(=O)COc1ccccc1)C(=O)O (stereo unspecified)	none (no result: IMPase cell inh, 12-hLO inh, PNC inhibitor)
CCC(Oc1ccccc1)C(=O)N1CCN(c2ccccn2)CC1 (stereo unspecified)	PNC inhibitor -132
COC(=O)COc1cccc(NC(=O)c2cccs2)c1	PNC inhibitor -118
Cc1cccc(C)c1NC(=S)NC(C)CCc1ccccc1 (stereo unspecified)	12-hLO inh inconclusive, PNC inhibitor -82.3
CCc1nnc(NC(=O)CSc2nc(C3CCCCC3)nc3ccccc23)s1	IMPase Li inh 7.9µM, IMPase cell inh inconclusive
O=S(=O)(NCc1ccc(F)cc1)c1ccc2c(c1)OCCO2	none
O=C(Nc1nc(-c2cccs2)c(C(=O)C(F)(F)F)s1)c1ccco1	IMPase Li inh 10µM (no result: IMPase cell inh, 12-hLO inh, PNC inhibitor)
O=C1CC(c2ccccc2)Oc2ccccc21 (stereo unspecified)	none (no result: IMPase cell inh, PNC inhibitor)
COc1ccc(OC)c(NC(=O)CC2SC(=NCc3ccccc3)NC2=O)c1 (stereo unspecified)	none (no result: IMPase cell inh, 12-hLO inh, PNC inhibitor)
CC(c1ccccc1)n1cc(C(=O)NCCN2CCOCC2)nn1 (stereo unspecified)	none
CCOC(=O)N1CCC(NC(=O)CCN2C(=O)COc3ccccc32)CC1	PNC inhibitor -80
Cc1cc(C(=O)OCC(=O)c2ccc(Br)s2)no1	IMPase Li inh 6.3µM, IMPase cell inh inconclusive, 12-hLO inh inconclusive
CCOC(=S)SCC(=O)N1CCc2cc(OC)c(OC)cc2C1C1C(=O)CC(C)(C)CC1=O (stereo unspecified)	PNC inhibitor inconclusive (no result: IMPase cell inh)
CC(=O)N[C@@H]1CONC1=O	none (no result: IMPase cell inh, PNC inhibitor)
COc1ccc2c(c1)C(c1ccc3c(c1)OCO3)CC(=O)O2 (stereo unspecified)	none (no result: IMPase cell inh, PNC inhibitor)
Cc1cc(C)c2c(C)c(C(=O)NCc3ccncc3)oc2c1	PNC inhibitor -100.0
CCOC(=O)c1c(-c2ccc(Cl)cc2)cn2ccccc12	IMPase Li inh 28µM
O=C1c2ccccc2C(=O)N1Cc1nn2c(-c3ccc(Cl)cc3)nnc2s1	IMPase Li inh 11µM, IMPase cell inh inconclusive, PNC inhibitor inconclusive
CN=C1N[C@H](c2ccccc2)N(c2ccccc2)S1	12-hLO inh inconclusive (no result: PNC inhibitor)
Cc1ccn2cc(CCNC(=O)CC(C)(C)C)nc2c1	PNC inhibitor -100
COc1ccccc1NC1=C(N2CCCCC2)C(=O)c2ccccc2C1=O	PNC inhibitor -85
CCc1nnc(NC(=O)c2ccc(S(=O)(=O)N3CCc4ccccc4C3)cc2)s1	PNC inhibitor -85
